# Screening results from PubChem BioAssay.
# The list is not random: actives were taken first. Their share in the collection is about 12%.
# G9a block: blocks human histone lysine methyltransferase G9a; Q96KQ7; G9a H3K9 monomethylation, AlphaScreen, 2 h; Potency, µM (series often up to 102 µM), for inactives: at the top dose activity, negative = inhibition, most hits filed as inhibitors; 350,000 compounds, 8.8% hits; AID 504332; also: % is scaled to controls: 0 for no effect and ±100 for the full control effect; nearly all actives have a fitted effect of over 75% in size
#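 AlphaScreen read-out: biotin-H3K9 peptide (500 nM) methylation by 20 nM enzyme with 20 uM SAM, 2 h at room temperature after 15 min compound preincubation; anti-monomethyl H3K9 antibody plus donor/acceptor beads, 10 min dark.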
# BAZ2B block: blocks human BAZ2B. Potency, µM (highest dose often 114 µM), for inactives: at the highest dose activity change, negative = inhibition, hits mostly inhibitors. 360,000 compounds, 4.4% hits. AID 504333. AlphaScreen BAZ2B-H3K14Ac peptide displacement; also: % is scaled to controls: 0 for no effect and ±100 for the full control effect; nearly all actives have a fitted effect of over 60% in size
#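 AlphaScreen displacement of biotin-H3(5-23)K14Ac peptide (50 nM final) from BAZ2B (50 nM final) in PBS pH 7.4, 0.01% Tween-20; complex preformed 30 min RT, then compounds (top 110 uM) 30 min RT, beads 20 min dark.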
# JMJD2A Tudor inh: JMJD2A Tudor domain (human) inhibition | O75164 | AlphaScreen JMJD2A-Tudor / H3K4me3 peptide binding | Potency, µM (series often up to 114 µM), inactives show at the highest dose activity change, negative = inhibition, actives largely listed as inhibitors | 390,000 compounds, 4.4% hits | AID 504339; also: % is scaled to controls: 0 for no effect and ±100 for the full control effect; nearly all actives have a fitted effect of over 50% in size
# Target sequence (O75164 whole entry, looked up, the tested form may be a part): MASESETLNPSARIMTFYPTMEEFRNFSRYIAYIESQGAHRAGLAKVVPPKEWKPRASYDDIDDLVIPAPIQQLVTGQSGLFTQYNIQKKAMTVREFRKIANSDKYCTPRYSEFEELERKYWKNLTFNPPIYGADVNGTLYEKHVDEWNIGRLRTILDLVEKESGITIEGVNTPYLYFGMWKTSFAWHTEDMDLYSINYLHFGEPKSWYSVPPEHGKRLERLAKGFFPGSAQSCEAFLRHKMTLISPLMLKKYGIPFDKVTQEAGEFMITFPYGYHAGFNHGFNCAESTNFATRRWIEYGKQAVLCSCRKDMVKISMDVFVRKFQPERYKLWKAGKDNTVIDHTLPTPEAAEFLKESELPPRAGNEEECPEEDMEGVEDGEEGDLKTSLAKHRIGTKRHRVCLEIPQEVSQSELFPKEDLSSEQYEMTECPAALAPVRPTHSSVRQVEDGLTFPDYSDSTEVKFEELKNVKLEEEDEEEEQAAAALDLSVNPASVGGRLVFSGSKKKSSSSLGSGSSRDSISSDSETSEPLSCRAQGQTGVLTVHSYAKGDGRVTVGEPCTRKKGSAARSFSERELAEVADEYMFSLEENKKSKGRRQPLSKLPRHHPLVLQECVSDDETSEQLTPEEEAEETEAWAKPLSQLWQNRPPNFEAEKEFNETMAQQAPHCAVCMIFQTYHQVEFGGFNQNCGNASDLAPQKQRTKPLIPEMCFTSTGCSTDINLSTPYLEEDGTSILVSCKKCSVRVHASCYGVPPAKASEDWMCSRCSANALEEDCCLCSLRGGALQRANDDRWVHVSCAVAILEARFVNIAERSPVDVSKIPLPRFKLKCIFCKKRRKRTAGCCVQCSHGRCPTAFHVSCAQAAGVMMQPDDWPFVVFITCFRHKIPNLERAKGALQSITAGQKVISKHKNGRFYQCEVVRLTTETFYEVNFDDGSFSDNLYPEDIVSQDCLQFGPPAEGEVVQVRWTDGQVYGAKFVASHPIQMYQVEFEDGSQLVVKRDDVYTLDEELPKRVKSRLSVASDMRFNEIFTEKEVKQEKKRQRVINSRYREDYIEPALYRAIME
# HP1b chromo inh: HP1-beta chromodomain-methylated histone interaction inhibition | P83916 | AlphaScreen HP1-beta / biotin-H3K9me3 peptide binding | Potency, µM (doses to about 114 µM), for inactives: at the highest dose activity change, negative = inhibition, actives largely listed as inhibitors | 390,000 compounds, 0.56% hits; also: nearly all actives have a fitted effect of over 70% in size
#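 HP1-beta protein (50 nM final) preincubated 30 min at room temperature with biotinylated H3(1-18)K9me3 peptide (50 nM) in PBS pH 7.4, 0.01% Tween-20, then compound added for 30 min. AlphaScreen streptavidin donor/nickel chelate acceptor beads (10 ug/mL final), 30 min dark, luminescence read.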
# L3MBTL1 inh: blocks human L3MBTL1. Q9Y468. AlphaScreen L3MBTL1–H3K9me1 peptide binding. 230,000 compounds, 0.66% hits. Potency, µM (top dose mostly 57.1 µM), for the others: top-dose activity, negative = inhibition, usual class: inhibitors; also: % is scaled to controls: 0 for no effect and ±100 for the full control effect; nearly all actives have a fitted effect of over 60% in size
#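 L3MBTL1 (50 nM) pre-complexed 30 min with biotinylated H3(1-15)K9me1 peptide (75 nM), then compounds added for 30 min at room temperature; AlphaScreen streptavidin donor/nickel chelate acceptor beads (10 ug/mL final) read after 30 min dark incubation.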
# Sfp PPTase inh: blocks B. subtilis Sfp PPTase activity. Biochemical Sfp PPTase activity, qHTS. Potency, µM, for inactives: largest response in the series, negative = inhibition, hits mostly inhibitors. 310,000 compounds, 3.5% hits;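 also: the enzyme is Sfp with the accession as filed and its product quenches rhodamine fluorescence; 0% = enzyme reaction without inhibitor and -100% = no enzyme wells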
#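 Fluorescence-quenching assay with 15 nM Sfp, 5 uM rhodamine-CoA and 12.5 uM BHQ-2-labelled ybbR peptide in pH 7.6 Hepes/MgCl2 buffer. Enzyme was pre-incubated with compound for 15 min at room temperature. Rate was taken from the 30-min fluorescence change (525/598 nm).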
# Active calls of the source: *; u = inconclusive; x = not tested or not shown; [ ] = dose if it differs, or a comment. Calls follow the shape of the dose curve; as a rule, active = well fitted curve in the direction sought with a large enough effect; inconclusive = small, poorly fitted or top-dose-only effect, or another doubt; inactive = no such curve, though single readings can be large; an effect the other way counts as inactive or inconclusive. Potency is read from the fitted curve at half-maximal effect.
SMILES,G9a block,BAZ2B block,JMJD2A Tudor inh,HP1b chromo inh,L3MBTL1 inh,Sfp PPTase inh
CN(C)N=C1c2cc(S(=O)(=O)N3CCOCC3)ccc2-c2ccc(S(=O)(=O)N3CCOCC3)cc21,20µM*,-33.6%,u,-21.8%,-7.2%,14.6%
COc1ccc(Cl)cc1S(=O)(=O)NCc1ccc2c(c1)CCN2C(=O)c1cccc(C)c1,10.9%[59 µM],20.8%,-13.6%,47.2%[57 µM],x,x
O=C(O)CCC(=O)c1ccc2c(c1)OCCO2,15.8%,8.3%,-10.3%,62.2%,8.3%,11.7%
N=C(N)CCCOc1ccccc1-c1ccccc1,4.9%[59 µM],1.7%,2.8%,38.0%,8.4%,-1.3%
COc1ccc(NC(=O)CNC(=O)C2CCCCC2)cc1OC,x,x,-10.0%,19.8%,-0.6%,x
O=C(NNc1ccccn1)C(c1ccccc1)c1ccccc1,2.0%,-23.0%,-13.8%,8.8%,9.0%,8.4%
CCC(CO)Oc1cc(NCc2ccccc2Cl)c2ncn(C(C)C)c2c1 (centres undefined),-11.6%[2.33 µM],u,50.1µM*,-22.5%,-3.9%,x
Cc1c(NC(=O)c2cc(=O)[nH]c3ccccc23)c(=O)n(-c2ccccc2)n1C,-7.4%[12.7 µM],8.0%,-14.1%,-2.4%,x,1.3%
COc1cccc(C=NNc2ccc([N+](=O)[O-])cn2)c1OC,x,x,-6.9%,45.0%,x,x
Cc1cccc(N2CC(C(=O)Nc3nnc(SCc4cccnc4)s3)CC2=O)c1 (centres undefined),44.7µM*,-24.4%,u,7.1%,x,-9.9%
CCc1cccc(C)c1NC(=S)NCc1ccc2[nH]c(C)cc2c1,u,39.8µM*,u,5.4%,-13.1%,1.0%
COc1cccc(CC(=O)OC(C)C(=O)Nc2ccc(N3CCOCC3)cc2)c1 (centres undefined),50.1µM*,3.7%,-25.2%,-8.9%,4.5%,x
O=C(NC(=S)Nc1ccc(F)cc1)c1ccc2c(c1)OCCO2,u,u,-28.5%,23.4%,-12.2%,1.7%
O=C(CSc1nnc(-c2ccccc2F)o1)N1CCNC1=O,24.5%[12.7 µM],7.1%,-6.4%,25.2%,-0.5%,x
Cc1cnc(NC2=NCCC2)s1,11.2µM*,-32.0%,u,4.8%,-4.5%,-11.1%
Cc1[nH]c2ccccc2c1N=Nc1c(C)n(C)n(-c2ccccc2)c1=O,39.8µM*,u,-34.0%,10.7%,10.5%,0.5%
CCN1C(=NCCc2cccs2)N[C@@H](c2cccs2)C(C(=O)OC)=C1C,x,-4.3%[57.1 µM],u,5.4%,3.0%,-1.6%
Cc1[nH]c(C)c(S(=O)(=O)NCc2ccc(OC(C)C)cc2)c1C(=O)N1CCCC1,x,-10.0%,-12.8%,55.3%,x,-3.9%
O=C(C[C@H]1C[C@H](C(=O)N2CCCCC2)[C@@]2(CCc3ccccc3)c3[nH]c4ccc(Cl)cc4c3CCN2C1=O)NCCCn1ccnc1,x,x,35.5µM*,-23.4%,-26.4%,x
CC(C)(C)c1ccc(S(=O)(=O)N2CCC(Oc3ccc(-n4cnnn4)cc3)CC2)cc1,7.9%[59 µM],-4.8%,-14.8%,16.4%,x,x
OCCn1c(-c2ccc3c(c2)OCO3)csc1=Nc1ccccc1,-47.4%[12.7 µM],39.8µM*,39.8µM*,u,-9.0%,-11.8%
COc1ccc2nc(Cl)c(/C=N/Nc3ccccn3)cc2c1,34.3%,-7.7%,-11.0%,24.9%,x,15.8µM*
COc1cc(/C=C2\SC(=S)N(CCCCC(=O)O)C2=O)ccc1OS(=O)(=O)c1ccc(C)cc1,u,35.5µM*,50.1µM*,u,-26.0%,x
Cc1cccc(N2CCN(C(=O)c3ccccc3OCc3c(C)noc3C)CC2)c1C,-18.3%,-6.5%,-29.7%,6.4%,-8.7%,x
CS(=O)(=O)c1nc(S(=O)(=O)c2ccc(Cl)cc2)c(NCc2ccccn2)s1,39.8µM*,15.0%,-16.2%,26.2%,x,8.5%
SMILES,G9a block,BAZ2B block,JMJD2A Tudor inh,HP1b chromo inh,L3MBTL1 inh,Sfp PPTase inh
CC1Cc2ccccc2N1C(=O)NC1CC(=O)N(c2ccc3c(c2)OCCO3)C1 (centres undefined),-40.2%,x,-16.8%,14.7%,x,15.3%
O=C(CN1CCCCC1)Nc1ccc(S(=O)(=O)N2CCOCC2)cc1,u,-12.2%,-13.4%,4.9%,x,22.6%
O=C(c1ccccc1-c1ncc[nH]1)N1CCc2c([nH]c3ccccc23)C1c1ccccn1 (centres undefined),x,28.2µM*,u,-25.0%,-0.2%,1.0%
CCCN1C(=O)/C(=C/c2c(NCCCOCC)nc3c(C)cccn3c2=O)SC1=S,-37.1%[59 µM],6.1%,-3.6%,31.7%,43.9%,-4.8%
COc1ccc(N2CC(C(=O)Nc3nnc(SCC(=O)NCC4CCCO4)s3)CC2=O)cc1 (centres undefined),x,x,35.5µM*,4.3%,x,x
COc1ccc(N2CCN(c3ncnc4onc(-c5ccc(F)cc5)c34)CC2)cc1,17.8µM*,-32.7%[57.1 µM],u,-0.5%,x,x
O=C(CN1CCC2(CC1)OCCO2)c1ccc2cc[nH]c2c1,u,10.9%,-8.2%,9.7%,4.7%,5.1%
O=C(CCNC(=O)c1ccc([N+](=O)[O-])cc1)Nc1cccc(S(=O)(=O)N2CCCCCC2)c1,-8.1%[2.33 µM],56.2µM*,-29.2%,3.8%,-4.9%,x
Cc1ccc(C)n1-c1cccc(C(=O)O)c1,4.47µM*,7.08µM*,x,x,1.78µM*,-25.6%
O=[N+]([O-])c1cccc(-c2ccc(C(=S)N3CCOCC3)o2)c1,x,28.2µM*,44.7µM*,u,-20.0%,20µM*
N#CN1CCC(N[S+](=O)([O-])c2cccc(F)c2)CC1,x,x,-0.7%,x,x,x
CC(=O)OCC1=C(C(=O)O)N2C(=O)[C@@H](NC(=O)CSc3ccncc3)[C@@H]2SC1,2.1%[12.7 µM],x,x,x,x,u
CC(NC(=O)CNC(=O)c1ccc2c(c1)OCO2)c1ccc(S(N)(=O)=O)cc1 (centres undefined),37.7%[12.7 µM],-0.3%,-13.2%,42.3%,1.2%,x
Cn1c(=O)[nH]c(=O)c2[nH]c(N(Cc3ccccc3)Cc3ccccc3)nc21,50.1µM*,u,u,-19.7%,-1.2%,89.1µM*
COCCCN(C(=S)Nc1c(C)cc(C)cc1C)C(C)c1ccccn1 (centres undefined),39.8µM*,-25.4%,-7.0%,6.0%,3.7%,22.4µM*
CC(C(=O)N(C)C1CCS(=O)(=O)C1)N1C(=O)/C(=C/c2ccc(F)cc2)SC1=S (centres undefined),u,u,-32.0%,-13.7%,x,50.1µM*
Cc1cccc(NC2(C(=O)O)CCCC2)c1,x,x,35.5µM*,-17.0%,x,x
